Laboratory results as given in article PMC7826789 (International Journal of Molecular Sciences, 2021).

How the values were obtained:
Conditions in all cases: Compound Concentration (nM):1000
MAST1 = test system: MAST1
MEK1 = test system: T1, MEK1
T1 construct: gene MAP2K1

MEK2 = test system: T2, MEK2
T2 construct: gene MAP2K2

MEK3 = test system: T3, MEK3
T3 construct: gene MAP2K3

MEK4 = test system: T4, MEK4
T4 construct: gene MAP2K4

MEK5 = test system: T5, MEK5
T5 construct: gene MAP2K5

MEK6 = test system: T6, MEK6
T6 construct: gene MAP2K6

MELK = test system: MELK
MERTK = test system: MERTK
MET(M1250T) = test system: MET(M1250T)
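Note: KINOMEscan scanMAX binding as percent activity remaining versus control; lower means stronger binding.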

Row | Compound | Percent Control (MAST1) [%] | Percent Control (MEK1) [%] | Percent Control (MEK2) [%] | Percent Control (MEK3) [%] | Percent Control (MEK4) [%] | Percent Control (MEK5) [%] | Percent Control (MEK6) [%] | Percent Control (MELK) [%] | Percent Control (MERTK) [%] | Percent Control (MET(M1250T)) [%]
1 | COc1ccc(COc2ccc(Cc3cnc(N)nc3N)cc2OC)cc1 [GW632580X] | 93 | 90 | 90 | 93 | 100 | 97 | 100 | 100 | 100 | 100
2 | CCn1c(-c2nonc2N)nc2c(C#CC(C)(C)O)nc(OCCNC)cc21.Cl [GSK949675] | 51 | 100 | 100 | 40 | 100 | 100 | 80 | 45 | 80 | 100
3 | COc1cc2ncnc(Nc3ccc4c(cnn4Cc4ccccc4)c3)c2cc1OC.Cl [GW282449A] | 100 | 37 | 50 | 100 | 100 | 0 | 97 | 100 | 83 | 100
4 | COc1ccccc1-c1cc(/C=C2\C(=O)Nc3ncc(Br)cc32)cc(Br)c1O [GW442130X] | 85 | 74 | 82 | 72 | 86 | 64 | 76 | 94 | 95 | 96
5 | CCS(=O)(=O)c1ccc(OC)c(Nc2ncc(-c3cccc(F)c3)o2)c1 [GW621970X] | 93 | 93 | 92 | 76 | 100 | 4.1 | 82 | 86 | 67 | 100
6 | Cl.O=S1CCN(Cc2ccc(-c3ccc4ncnc(Nc5ccc(OCc6ccccc6)c(F)c5)c4c3)o2)CC1 [GW576924A] | 65 | 83 | 93 | 100 | 98 | 12 | 91 | 95 | 60 | 100
7 | COc1cc(C)c(N(C)C(=O)CN(C)C)cc1Nc1nc(Nc2cccc(F)c2C(N)=O)c2cc[nH]c2n1 [GSK2219385] | 44 | 100 | 100 | 91 | 94 | 85 | 100 | 100 | 87 | 100
8 | CC1=C(C(=O)Nc2ccc3[nH]ncc3c2)C(c2ccc(Cl)c(Cl)c2)CC(=O)N1 (stereo not shown) [GSK299115A] | 72 | 73 | 69 | 77 | 89 | 79 | 84 | 88 | 100 | 95
9 | COc1cc(N2CCN(C(C)C)CC2)ccc1Nc1nc(Nc2ccc(F)cc2C(=O)NC[C@@H](O)CO)c2cc[nH]c2n1 [GSK1392956A] | 43 | 100 | 100 | 23 | 77 | 96 | 67 | 57 | 77 | 78
10 | O=C1Nc2ccc(C(=O)c3ccco3)cc2C1=Cc1cc(Cl)c(O)c(Cl)c1 [GW406108X] | 64 | 76 | 91 | 16 | 32 | 72 | 72 | 78 | 100 | 59
11 | COc1cc2ncn(-c3cc(O[C@H](C)c4ccccc4Cl)c(C(N)=O)s3)c2cc1OC [GSK237701A] | 96 | 90 | 90 | 100 | 91 | 59 | 84 | 81 | 28 | 81
12 | Cc1cc(O)cc(C)c1/C=C/c1cncc(C(N)=O)c1 [GW435821X] | 100 | 81 | 89 | 100 | 100 | 5.3 | 100 | 95 | 100 | 100
13 | NS(=O)(=O)c1ccc(N/N=C2\C(=O)Nc3ccc(C(=O)NCCc4c[nH]cn4)cc32)cc1 [GW300660X] | 100 | 93 | 90 | 39 | 100 | 39 | 96 | 15 | 100 | 100
14 | Cl.O=C(Nc1ccc(Oc2ccc3[nH]c(NC(=O)c4ccco4)nc3c2)cc1)Nc1cc(C(F)(F)F)ccc1F [GW683134A] | 98 | 96 | 99 | 83 | 100 | 19 | 73 | 82 | 0.2 | 27
15 | CC1=C(C(=O)Nc2ccc3[nH]ncc3c2)C(c2ccc3ccccc3c2)CC(=O)N1 (stereo not shown) [GSK270822A] | 87 | 79 | 74 | 69 | 82 | 70 | 92 | 100 | 100 | 32
16 | COc1ccc2c(-c3ccnc(Nc4cccc(OC(F)(F)F)c4)n3)cnn2n1 [GW810372X] | 56 | 100 | 100 | 30 | 82 | 72 | 78 | 96 | 100 | 100
17 | COc1cccc(-n2ncc3c(N/N=C/c4ccncc4)ncnc32)c1 [GW784752X] | 76 | 98 | 96 | 79 | 97 | 2.3 | 87 | 100 | 86 | 46
18 | NS(=O)(=O)c1ccc(N/N=C2\C(=O)Nc3ccc(C(=O)NCc4ccncc4)cc32)cc1 [GW300657X] | 33 | 100 | 100 | 41 | 87 | 48 | 79 | 35 | 69 | 82
19 | O=C(Nc1n[nH]c2nc(-c3ccc(O)cc3)c(Br)cc12)C1CC1 [SB-725317] | 84 | 100 | 100 | 75 | 100 | 28 | 98 | 100 | 100 | 100
20 | Cl.O=C(Nc1ccc(Oc2ccc3[nH]c(NC(=O)c4ccccc4)nc3c2)cc1)Nc1cc(C(F)(F)F)ccc1F [GW709042A] | 99 | 80 | 98 | 91 | 100 | 51 | 86 | 68 | 8.2 | 78

Row | Compound | Percent Control (MAST1) [%] | Percent Control (MEK1) [%] | Percent Control (MEK2) [%] | Percent Control (MEK3) [%] | Percent Control (MEK4) [%] | Percent Control (MEK5) [%] | Percent Control (MEK6) [%] | Percent Control (MELK) [%] | Percent Control (MERTK) [%] | Percent Control (MET(M1250T)) [%]
21 | CN1CCN(C(=O)c2ccc(NC(=O)Nc3ccc(N(C)c4ccnc(Nc5ccc(CS(C)(=O)=O)cc5)n4)cc3)cc2)CC1.Cl [GW830263A] | 61 | 33 | 40 | 14 | 6 | 0.1 | 82 | 81 | 56 | 2.2
22 | NS(=O)(=O)c1ccc(Nc2ncc(-c3ccccc3)o2)cc1 [GW572399X] | 100 | 100 | 100 | 30 | 86 | 59 | 65 | 100 | 100 | 100
23 | COc1cccc(-c2c[nH]c3c(N/N=C/c4ccncc4)ncnc23)c1 [GW814408X] | 100 | 95 | 80 | 77 | 100 | 0.1 | 100 | 79 | 94 | 54
24 | Nc1ncnc2occ(-c3ccc(NC(=O)Nc4cc(C(F)(F)F)ccc4F)cc3)c12 [GW770249X] | 100 | 98 | 100 | 100 | 100 | 21 | 100 | 53 | 1.4 | 49
25 | COc1cc(C=NNc2ncnc3c2cnn3-c2ccccc2)ccc1O [GW513184X] | 83 | 76 | 82 | 100 | 100 | 4.6 | 100 | 93 | 93 | 21
26 | CN(C)c1cc2c(Nc3ccc4c(cnn4Cc4ccccc4)c3)ncnc2cn1 [GW282974X] | 77 | 48 | 50 | 83 | 89 | 0 | 84 | 90 | 96 | 75
27 | NS(=O)(=O)c1ccc(N/N=C2\C(=O)Nc3ccc(-c4cnco4)cc32)cc1 [GW276655] | 75 | 91 | 92 | 52 | 84 | 70 | 72 | 97 | 60 | 63
28 | COc1ccc2[nH]c3c4[nH]c5ccc(OC)cc5c4c4c(c3c2c1)C(=O)NC4=O [GW296115X] | 45 | 70 | 59 | 46 | 91 | 0.7 | 97 | 43 | 19 | 88
29 | CCS(=O)(=O)c1ccc(OC)c(Nc2ncc(-c3cccc(OC)c3)o2)c1 [GW580509X] | 93 | 100 | 100 | 78 | 100 | 4.6 | 92 | 100 | 72 | 100
30 | COc1cc(/C=N/Nc2ncnc3[nH]ncc23)ccc1O [GW578748X] | 78 | 78 | 83 | 79 | 94 | 0.5 | 83 | 15 | 100 | 84
31 | Cl.c1ccc(Cc2nc3ccc(Nc4ncnc5ccccc45)cc3[nH]2)cc1 [GR269666A] | 100 | 100 | 100 | 100 | 100 | 2.6 | 92 | 100 | 100 | 100
32 | CN(C)CCNC(=O)Nc1ccc(N(C)c2ccnc(Nc3ccc(CS(C)(=O)=O)cc3)n2)cc1.Cl [GW830900A] | 57 | 86 | 77 | 58 | 75 | 1.9 | 100 | 56 | 91 | 22
33 | COc1ccc2cc(-c3c(-c4ccncc4)nc(-c4ccc(S(C)(=O)=O)cc4C)n3C)ccc2c1 [SB-633825] | 68 | 85 | 80 | 70 | 72 | 61 | 100 | 84 | 82 | 76
34 | CCc1ccc(Oc2nccc(-c3c(-c4ccc(F)cc4)ncn3C3CCNCC3)n2)cc1 [SB-242719] | 81 | 93 | 91 | 78 | 100 | 100 | 100 | 88 | 100 | 100
35 | CC(C)COC(=O)c1ccc2c(c1)/C(=C/Nc1ccc(S(N)(=O)=O)cc1)C(=O)N2 [GW416981X] | 100 | 95 | 92 | 68 | 100 | 21 | 83 | 6.4 | 100 | 92
36 | NS(=O)(=O)c1ccc(N/N=C2\C(=O)Nc3ccc(Cl)cc32)cc1 [GW280670X] | 100 | 98 | 100 | 100 | 100 | 100 | 99 | 100 | 100 | 100
37 | C[C@@H](Oc1cc(-n2cnc3ccc(OC4CCN(C)CC4)cc32)sc1C(N)=O)c1ccccc1Cl [GSK579289A] | 52 | 94 | 96 | 86 | 98 | 51 | 84 | 70 | 84 | 68
38 | COC(=O)Nc1nc2ccc(Oc3ccc(NC(=O)Nc4cc(C(F)(F)F)ccc4F)cc3)cc2s1.Cl [GW693917A] | 41 | 76 | 78 | 100 | 96 | 15 | 98 | 72 | 6.9 | 19
39 | C/C(Nc1ccc(S(N)(=O)=O)cc1)=C1/C(=O)Nc2ccccc21 [GW335962X] | 77 | 75 | 81 | 76 | 39 | 70 | 74 | 87 | 100 | 91
40 | Cl.O=C(O[C@H]1CN[C@H](C#Cc2cc3ncnc(Nc4ccc5c(cnn5Cc5ccccc5)c4)c3s2)C1)N1CCOCC1 [GSK200398A] | 44 | 69 | 79 | 78 | 97 | 0.4 | 71 | 86 | 100 | 86
